The list is not random: actives were taken first. Their share in the collection is about 19%.
KB-3-1 tox: KB-3-1 parental cell cytotoxicity | KB-3-1 viability, CellTiter-Glo ATP luminescence, 72 h | Potency, µM (highest dose often 46.1 µM), usual class: cytotoxic | actives 1.4% (n = 400,000) | AID 1347075; note: nearly all actives have a fitted effect of over 60% in size
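Multi-concentration cytotoxicity screen in KB-3-1 cells grown in DMEM lacking phenol red with 10% FBS. After 72 h at 37 °C with compound, ATP-dependent luminescence was recorded.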
HT1080 IDH1KD tx: HT-1080 IDH1 knockdown cell toxicity (counter line); HT-1080 IDH1 knockdown viability, ATP luminescence, 48 h; Potency, µM (doses to about 46.1 µM), for inactives: top-dose activity, negative = toxicity, actives largely listed as cytotoxic; actives 2% (n = 360,000);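 note: 0% = DMSO wells and -100% = cell-free medium wells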
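Knockdown cells (IDH1KD HT-1080) received compounds 2 h after plating at 750 cells/well and were kept 48 h at 37 °C in 5% FBS RPMI. A CellTiter-Glo luminescence read gave % activity for curve fitting.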
HT1080NT lethal: kills 2HG-producing HT-1080-NT fibrosarcoma cells; HT-1080-NT fibrosarcoma viability, CellTiter-Glo ATP luminescence, 48 h; Potency, µM (doses to about 46.1 µM), without a hit: at the top dose activity, negative = less viability, most hits filed as cytotoxic; actives 1.6% (n = 360,000); AID 686970;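 note: NT is the 2HG producing partner of a matched IDH1 knockdown line; 0% = DMSO-treated cells and -100% = media-only wells without cells; nearly all actives have a fitted effect of over 55% in size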
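HT-1080-NT fibrosarcoma cells (2HG-overproducing), 750 cells/well in RPMI with 5% FBS, dosed after 2 h and incubated 48 h at 37C. CellTiter-Glo luminescence normalized to DMSO and no-cell wells; concentration-response curves fitted and classed.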
KB-V1 MDR tox: kills drug-selected multidrug resistant KB-V1 cells. Potency, µM (series often up to 46.1 µM), hits mostly cytotoxic. KB-V1 MDR cells viability, CellTiter-Glo, 72 h. actives 3.4% (n = 400,000); note: nearly all actives have a fitted effect of over 60% in size
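KB-V1, DMEM (no phenol red) + 10% FBS; cpd pin-transferred, titration series; 72 h, 37 degrees C; CellTiter-Glo, luminescence. Data normalized, curve-fit.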
DT40 TDP1 CPT: growth inhibition of DT40 Tdp1-/-;hTDP1 cells with camptothecin (screen for TDP1 inhibitors) | chicken DT40 Tdp1-/-;hTDP1 cells + 20 nM CPT, ATP luminescence, 48 h | Potency, µM (top dose mostly 46.2 µM), for inactives: top-dose activity change, negative = growth inhibition, hits mostly inhibitors | actives 12% (n = 420,000) | AID 686979; note: nearly all actives have a fitted effect of over 55% in size
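Chicken DT40 Tdp1-/- cells stably complemented with human TDP1 were seeded at 400 cells/well in medium containing 20 nM camptothecin, exposed to pin-transferred compounds, and grown at 37 °C for at least 48 hr. Viability was read as ATP luminescence.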
TDP1 cell noCPT: qHTS for Inhibitors of human tyrosyl-DNA phosphodiesterase 1 (TDP1): qHTS in cells in absence of CPT; Potency, µM (top dose mostly 46.2 µM), inactives show at the highest dose activity change, negative = growth inhibition, most hits filed as inhibitors; DT40 Tdp1-/- hTDP1 cells, no CPT, ATP luminescence, 48 h; actives 15% (n = 420,000); note: nearly all actives have a fitted effect of over 55% in size
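Readout: luminescence from CellTiter-Glo after 30 min in the dark at RT. Cells: DT40 Tdp1-/- with stable hTDP1, 400/well. Exposure: compounds alone, ≥48 hr, 37 °C.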
The depositor's hits bear a star; i = inactive; ? = inconclusive; / = no result given; [ ] = dose if it differs, or a comment. Calls come from the whole dose curve; as a rule, active = well fitted curve in the direction sought with a large enough effect; inconclusive = small, poorly fitted or top-dose-only effect, or another doubt; inactive = no such curve, though single readings can be large; an effect the other way counts as inactive or inconclusive. Unless noted, % is set by controls: 0 for no effect and ±100 for the full control effect; potency is the fitted concentration of half-maximal effect.

SMILES	KB-3-1 tox	HT1080 IDH1KD tx	HT1080NT lethal	KB-V1 MDR tox	DT40 TDP1 CPT	TDP1 cell noCPT
CCC(C(=O)NC1CCCCC1)n1c(SCc2cccc(C)c2)nc2ccncc21 (stereo not given)	?	-15%	-14%	i	26µM*	?
Cc1ccc(/C=C2/NC(=O)N(c3ccccc3)C2=O)o1	i	6%	-4%	i	10µM*	16µM*
COc1ccc(Cc2c(O)nc(SCC(=O)NC(C)(C)C)[nH]c2=O)cc1	i	1%	12%	i	-28%	-22%
CCCCN(CC)CCNC(=O)CN1C(=O)COc2ccc(S(=O)(=O)N3CCOCC3)cc21	i	/	/	?	9%	10%
O=C(Cc1ccccc1)NC(Nc1cccc2ccccc12)C(Cl)(Cl)Cl (stereo not given)	i	-3%	0%	i	?	26µM*
CCOc1ccc(N2CC(C(=O)Nc3ccc(S(=O)(=O)N4CCOCC4)cc3)CC2=O)cc1 (stereo not given)	i	2%	5%	i	-3%	-8%
COc1ccc(NS(=O)(=O)c2cc(C)ccc2C)cc1	7.3µM*	?	-25%	i	21µM*	16µM*
CN(c1ccccc1)S(=O)(=O)c1ccc(Cl)c(C(=O)NCc2ccco2)c1	i	10%	4%	i	?	?
COc1ccc(Cl)cc1NC(=O)CN(C)C(=O)C12CC3CC(CC(Cl)(C3)C1)C2	i	?	-9%	?	?	23µM*
CCc1ccc(Oc2c(C(F)(F)F)oc3c(CN4CCCC(C)C4)c(O)ccc3c2=O)cc1 (stereo not given)	/	/	/	/	3%	6%
CC1(C)CC(=O)C(C=Nc2ccc(O)c(N=CC3=C(O)CC(C)(C)CC3=O)c2)=C(O)C1	i	1%	0%	i	16µM*	?
COc1ccc(Br)cc1CNC(=O)c1ccc(-n2c(C)cc3c2CCC(C)C3)cc1 (stereo not given)	/	/	/	/	23µM*	18µM*
CC(C)c1ccc(N(CC(=O)NCc2ccco2)C(=O)CCC(=O)Nc2nccs2)cc1	i	-8%	-8%	i	-7%	?
O=C(c1ccc(-c2ccc([N+](=O)[O-])cc2)o1)N1CCN(S(=O)(=O)c2cccs2)CC1	i	-4%	-7%	i	16µM*	3.7µM*
CCCCN(C)c1c(C)nc2ccc(C(=O)N(C)Cc3ccco3)cn12	i	-8%	-1%	?	?	18µM*
Cc1cnc(CNc2cc(-c3cccc(NS(C)(=O)=O)c3)ncn2)cn1	/	/	/	/	-1%	-6%
Cc1ccc(OCCC(=O)N(Cc2ccccc2)c2c(N)n(Cc3ccccc3)c(=O)[nH]c2=O)cc1	i	-11%	-13%	?	?	21µM*
COc1cc2c(C(=O)N3CCN(c4cccc(C)c4)C(C)C3)cn(CC(C)C)c(=O)c2cc1OC (stereo not given)	i	/	/	i	15µM*	?
COc1cc(/C=C2\SC(=Nc3ccc(O)cc3)NC2=O)cc(OC)c1O	?	?	?	i	21µM*	5.2µM*
CCc1ccc(NC(=O)CC2C(=O)N(c3cccc(OC)c3)C(=O)N2C2CCCC2)cc1 (stereo not given)	/	/	/	/	16µM*	?
COC(=O)c1ccc(C(=O)OC)c(NC(=O)c2cnn3c(C(F)F)cc(-c4ccccc4)nc23)c1	i	/	/	i	-9%	?
Cc1ccc(-c2cc3nc(-c4ccccc4)cc(N4CCC5(CC4)OCCO5)n3n2)cc1	i	8%	-3%	i	16µM*	18µM*
CCC1CN(C(=O)Nc2cc(Cl)ccc2C(=O)OC)c2ccccc2S1 (stereo not given)	i	/	/	i	?	?
COc1ccc(C2=NN(C(=O)CCC(=O)O)C(c3ccc(OC)cc3)C2)cc1 (stereo not given)	i	0%	1%	i	7%	8%
Cc1nc2ccccn2c1-c1csc(Nc2cccc(C(=O)O)c2)n1	i	-12%	-17%	i	2%	-8%
SMILES	KB-3-1 tox	HT1080 IDH1KD tx	HT1080NT lethal	KB-V1 MDR tox	DT40 TDP1 CPT	TDP1 cell noCPT
CCCN1C(=O)/C(=N\OCC(=O)NC23CC4CC(CC(C4)C2)C3)c2ccccc21	i	-1%	-5%	16µM*	16µM*	16µM*
CC(=O)N/C(=C\c1ccc(C)o1)C(=O)NCc1ccccc1	i	-10%	3%	i	22%	2%
Cc1ccc(Cn2c(=O)n(Cc3ccco3)c(=O)c3oc4ccccc4c32)cc1	i	/	/	i	-6%	-10%
Cc1ccc(-c2n[nH]c(=O)c3ccccc23)cc1S(=O)(=O)NCC1CCCO1 (stereo not given)	?	-17%	-12%	i	?	?
COc1cc(NC(=O)c2cc(C3CC3)nc3c2c(C)nn3-c2ccc(C)cc2)cc(OC)c1	/	/	/	/	?	6.5µM*
O=c1cc(CN2CCN(c3ccccc3)CC2)nc2scc(-c3ccccc3)n12	i	-2%	-9%	?	?	23µM*
COc1ccc(-n2c(Cc3cccn3C)nnc2SCC(=O)Nc2cccc(F)c2)cc1	i	-4%	-4%	i	23µM*	26µM*
CC(C)CC(=O)N1CCN(Cc2ccc(Cl)cc2)CC1	i	15%	7%	i	-3%	?
COc1ccc(C(=O)/C(Br)=C\C(=O)O)cc1	/	/	/	/	2.7µM*	?
CCN1C(=O)C(CC(=O)Nc2ccc(F)cc2)N(CCc2ccc(OC)cc2)C1=S (stereo not given)	i	-25%	-7%	i	4%	?
CC(C)(CCl)C(=O)Nc1ccnc(-c2ccncc2)n1	i	2%	20%	i	0%	?
CCOc1ccccc1CNC(=O)c1cccn1-c1nnc(N2CCCCC2)s1	i	/	/	?	?	?
COc1cccc(N2CCN(C(=O)CN3CCSc4ccc(S(=O)(=O)N(C)C)cc43)CC2)c1	i	/	/	?	/	/
CCC(CC)C(=O)Nc1cccc(C(=O)Nc2ccc3c(c2)OCO3)c1	i	-14%	?	i	26µM*	?
COc1ccc2c(c1)c1ncn(Cc3ccco3)c(=O)c1n2C	i	-19%	-15%	?	-5%	13µM*

High-throughput results deposited in PubChem by National Center for Advancing Translational Sciences (NCATS).
